Experimental data taken from PubChem BioAssay (NCATS).
Several values for one entry are separate records, joined by “and”; a condition that tells them apart may be missing. Identical values can stand only once. Results filed as inconclusive are left out. Activity calls are given as the source filed them. Unless noted, calls follow the shape of the dose curve; as a rule, active = well fitted curve in the direction sought with a large enough effect; inconclusive = small, poorly fitted or top-dose-only effect, or another doubt; inactive = no such curve, though single readings can be large; an effect the other way counts as inactive or inconclusive.

Experiments:
[1] = Cellular Toxicity (caspase-3) HUV-EC-C (AID 656);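 also: 0% = DMSO basal and 100% = 100 µM tamoxifen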
In short: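 Luminescent caspase-3/7 activation (aminoluciferin substrate cleavage) in HUV-EC-C cells after 16 hr compound exposure, 37°C. Signal normalized to DMSO basal and 100 uM tamoxifen as 100%; AC50 from concentration-response fitted with the Hill equation.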

[2] = Cellular Toxicity (caspase-3) SK-N-SH (AID 661);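 also: 0% = DMSO basal and 100% = 10 µM staurosporine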
In short: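 Caspase 3/7 activation is measured as a luminescence increase from aminoluciferin released by substrate cleavage in SK-N-SH cells after 16 hr compound treatment; values are AC50 from concentration-response curves.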

[3] = Cellular Toxicity (caspase-3) H-4-II-E (AID 663); conditions: Potency: caspase-3 activation;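 also: cells exposed to compound for 16 hr before readout; 0% = DMSO basal and 100% = 100 µM tamoxifen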
In short: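 Luminescence from caspase-cleaved aminoluciferin substrate, read 20 min after reagent addition, reports caspase 3/7 activation in rat H-4-II-E cells after 16 hr compound exposure. Normalized to DMSO (basal) and 100 uM tamoxifen (100%); AC50 from Hill fits.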

[4] = Cell Viability - LYMP1-002 - Assay at 16 hr (AID 948);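 also: 0% = DMSO alone and full effect = 92 µM tetraoctylammonium bromide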
In short: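 LYMP1-002 human lymphoblastoid cells, 2500/well; 5 hr 37 C; cpd 16 hr 37 C; CellTiter-Glo 30 min RT; luminescence (ATP). Concentration-response, Hill-fit AC50. Pos ctrl tetraoctylammonium bromide.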

[5] = MultiTox-Fluor Cytotoxicity Assay - LYMP1-002 - Dead Cells (AID 960);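 also: 0% = DMSO and 100% = tetraoctylammonium bromide; nearly all actives have a fitted effect of over 60% in size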
In short: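 Acute cytotoxicity in a human lymphoblastoid line is scored as rising dead-cell protease signal after 16 hr exposure at 37 C, measured fluorometrically (485/520).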

[6] = Cell Viability - LYMP1-003 - Assay at 24 hr (AID 963);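 also: plate controls were DMSO only for no effect and tetraoctylammonium bromide positive control for full effect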
In short: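 Acute toxicity in LYMP1-003 lymphoblastoid cells: 24 hr compound treatment at 37 C, ATP measured with CellTiter-Glo after 30 min at room temperature. AC50 derived by fitting the Hill equation to qHTS titrations.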

[7] = Cell Viability - LYMP1-003 - Assay at 40 hr (AID 964); also: series mostly up to about 92 µM; % is scaled to controls: 0 for no effect and ±100 for the full control effect; nearly all actives have a fitted effect of over 60% in size
In short: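 This qHTS cytotoxicity screen treats human lymphoblastoid cells (LYMP1-003) with compounds for 40 hr and quantifies cellular ATP via luciferase luminescence.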

[8] = Cell Viability - LYMP2-003 (AID 965);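 also: cells exposed to compounds for 24 h before reading; 0% = DMSO only and full effect = 92 µM tetraoctylammonium bromide; nearly all actives have a fitted effect of over 50% in size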
In short: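 CellTiter-Glo luminescence (cellular ATP) after 24 h compound exposure at 37 C in complete medium; 2500 cells/well, 5 h settling beforehand. Concentration-response fitted to standard Hill equation for AC50. Tetraoctylammonium bromide served as positive control.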

[9] = Cell Viability - LYMP2-009 (AID 968);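 also: series mostly up to about 92 µM; 0% = DMSO alone and the full-kill end = tetraoctylammonium bromide at 92 µM; nearly all actives have a fitted effect of over 55% in size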
[10] = Cell Viability - LYMP2-011 (AID 969);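 also: 0% = DMSO only and full inhibition = 92 µM tetraoctylammonium bromide; nearly all actives have a fitted effect of over 60% in size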
In short: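 Acute toxicity is scored as a concentration-dependent drop in intracellular ATP of a human lymphoblastoid line after 24 hr treatment. Values are AC50s modeled with the Hill equation.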

[11] = Cell Viability - LYMP2-013 (AID 970);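 also: series mostly up to about 92 µM; 0% = DMSO only and full inhibition = tetraoctylammonium bromide control; nearly all actives have a fitted effect of over 55% in size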
In short: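 Acute toxicity was measured in human lymphoblastoid cells (2500/well) exposed to compound titrations for 24 hr, with ATP luminescence (CellTiter-Glo) as read-out and AC50 fitted by Hill equation.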

[12] = Cell Viability - LYMP2-017 (AID 972);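 also: series mostly up to about 92 µM; cells exposed to compound for 24 hours at 37 °C; % is scaled to controls: 0 for no effect and ±100 for the full control effect; nearly all actives have a fitted effect of over 55% in size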
In short: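 Steps: plate 2500 lymphoblastoid cells per well; incubate 5 hr at 37 C; add compound across a concentration series and incubate 24 hr at 37 C; add CellTiter-Glo and read luminescence after 30 min at room temperature; fit Hill curves for AC50.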

[13] = Cell Viability - LYMP2-023 (AID 975);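 also: cellular ATP measured by luciferase luminescence as viability proxy; series mostly up to about 92 µM; cells exposed to compound for 24 hours at 37 °C; plate controls were DMSO only for no effect and 92 µM tetraoctylammonium bromide control for full effect; nearly all actives have a fitted effect of over 55% in size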
In short: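 Concentration-dependent drop in intracellular ATP measures acute cytotoxicity in a human lymphoblastoid line treated for 24 hours in complete culture medium. AC50 values are taken from Hill-equation fits of qHTS data.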

[14] = Cell Viability - LYMP2-002 (AID 977);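 also: series mostly up to about 92 µM; plate controls were DMSO only for no effect and 92 µM tetraoctylammonium bromide for full effect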
In short: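 Luminescent ATP readout (CellTiter-Glo, 30 min room temperature) after 24 h compound exposure at 37 C of a human lymphoblastoid line, 2500 cells/well. AC50 values derived by standard Hill fitting of qHTS concentration-response data.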

[15] = target: Retinoic acid receptor RXR-alpha (Homo sapiens) (UniProt P19793); assay: qHTS assay for small molecule agonists of retinoid X receptor alpha signaling (AID 588544; calls by dose curve;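 also: 0% = DMSO basal wells and 100% = reference agonist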)
[16] = target: Retinoic acid receptor RXR-alpha (Homo sapiens) (UniProt P19793); assay: qHTS assay for small molecule antagonists of retinoid X receptor alpha signaling (AID 588546; active = well fitted inhibition curve with a large enough effect in the signal ratio, with a control signal flat, not every such curve was filed as active; the % refers to the signal ratio;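 also: cells stimulated with 9-cis-retinoic acid as agonist; % is scaled to controls: 0 for no effect and ±100 for the full control effect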); conditions: HEK293T RXRa-UAS-bla, beta-lactamase ratio, antagonist mode
In short: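 Beta-lactamase reporter inhibition, read as CCF4 fluorescence ratio (ex 405, em 460/530 nm) after 2 h at RT. HEK293T UAS-bla cells, 2500/well, were stimulated with 9-cis-RA at 500 or 100 nM final alongside test compound for 18 h at 37 C.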

[17] = qHTS assay for small molecule activators of the p53 signaling pathway (AID 651743; active = well fitted activation curve with a large enough effect in the signal ratio, not every such curve was filed as active; the % refers to the signal ratio; also: series mostly up to about 92 µM; % of control where 0% means no effect); conditions: HCT-116 p53RE-bla, beta-lactamase FRET ratio, 16 h; activation: hits give high values
In short: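 p53RE-bla HCT-116 cells with a stably integrated beta-lactamase reporter under p53 response elements were plated, rested 5 hours at 37 C/5% CO2, then exposed to compounds in DMSO for 16 hours at 37 C. LiveBLAzer B/G FRET substrate was read after 2 hours at room temperature.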

[18] = qHTS assay for small molecule agonists of the antioxidant response element (ARE) signaling pathway measured by Nrf2-dependant transcriptional activity - cell viability counter screen (AID 720653; active = well fitted curve in the direction sought with a large enough effect in the repeat runs; an effect the other way counts as inactive or inconclusive; also: % is scaled to controls: 0 for no effect and ±100 for the full control effect); conditions: ARE-bla HepG2 viability, CellTiter-Glo ATP luminescence, 16 h; hits give low values
In short: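 ARE-bla HepG2 cells (2,000/well) rested 5 hrs at 37C/5% CO2, then exposed to compounds in DMSO for 16 hrs. Viability was read in the same wells as intracellular ATP by luminescence, 30 min at room temperature after reagent addition.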

[19] = Cellular Toxicity (caspase-3) SHSY5Y (AID 657)
In short: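 Luminescent caspase-3/7 readout (aminoluciferin release) in SH-SY5Y cells after 16 h compound exposure in complete medium. Activity scaled between DMSO basal and 10 uM staurosporine as 100%; concentration-response fitted to Hill equation for AC50.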

[20] = Cell Viability - LYMP2-012 (AID 982)

Sequence of Retinoic acid receptor RXR-alpha (Homo sapiens) (P19793 whole entry, looked up): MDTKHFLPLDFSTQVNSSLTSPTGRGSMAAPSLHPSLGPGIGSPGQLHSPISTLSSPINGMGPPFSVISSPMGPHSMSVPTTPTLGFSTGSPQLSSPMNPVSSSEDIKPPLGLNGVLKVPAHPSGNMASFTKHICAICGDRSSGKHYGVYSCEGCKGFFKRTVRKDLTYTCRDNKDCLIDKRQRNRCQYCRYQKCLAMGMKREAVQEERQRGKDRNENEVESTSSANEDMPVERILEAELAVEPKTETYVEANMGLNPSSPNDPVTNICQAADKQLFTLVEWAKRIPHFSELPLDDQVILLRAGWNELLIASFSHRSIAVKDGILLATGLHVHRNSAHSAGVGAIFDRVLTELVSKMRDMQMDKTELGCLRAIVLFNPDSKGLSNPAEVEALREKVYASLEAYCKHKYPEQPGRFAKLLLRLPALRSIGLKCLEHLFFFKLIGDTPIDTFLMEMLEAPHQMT

ClCC(Cl)CCl
inactive: outcome [1] | Potency [2] | Potency [3] | outcome [4] | Potency [5] | outcome [6] | Potency [7] | Potency [8] | Potency [9] | Potency [10] | Potency [11] | Potency [12] | Potency [13] | Potency [14] | outcome [15] | max response [16] 11.2% and -5.45% | activation [17] 2.35% and -2.96% | max response [18] 3.4% and -4.41%

OCCOCCO
inactive: outcome [1] | outcome [19] | Potency [2] | Potency [3] | outcome [4] | Potency [5] | outcome [6] | Potency [7] | Potency [8] | Potency [9] | Potency [10] | Potency [12] | Potency [13] | Potency [14] | Potency [20] | outcome [15] | max response [16] 1.12% | max response [18] -0.406%

Cl/C=C\Cl
inactive: outcome [1] | Potency [2] | Potency [3] | outcome [4] | outcome [6] | Potency [7] | Potency [8] | Potency [9] | Potency [10] | Potency [11] | Potency [20] | outcome [15] | max response [16] -5.23% | activation [17] 1.35% | max response [18] -3.68%

CCCBr
inactive: outcome [1] | outcome [19] | Potency [2] | Potency [3] | outcome [4] | Potency [5] | Potency [7] | Potency [8] | Potency [9] | Potency [10] | Potency [11] | Potency [13] | Potency [14] | Potency [20] | outcome [15] | activation [17] -0.771% | max response [18] -3.32%

Clc1cccc2ccccc12
inactive: outcome [1] | Potency [2] | Potency [3] | Potency [5] | outcome [6] | Potency [7] | Potency [8] | Potency [9] | Potency [12] | Potency [13] | Potency [14] | Potency [20] | outcome [15] | max response [16] -3.67% | max response [18] 5.5%

CC(C)CON=O
inactive: outcome [1] | outcome [19] | outcome [4] | Potency [5] | outcome [6] | Potency [7] | Potency [8] | Potency [9] | Potency [12] | Potency [13] | outcome [15] | max response [16] 8.37% | activation [17] -2.37% | max response [18] 3.18%

Nc1cc(Cl)ccc1Cl
inactive: outcome [1] | Potency [2] | outcome [4] | outcome [6] | Potency [7] | Potency [8] | Potency [9] | Potency [10] | Potency [11] | Potency [12] | Potency [13] | Potency [14] | Potency [20] | outcome [15] | max response [16] 3.06% | activation [17] -3.16% | max response [18] 5.24%

Nc1cc(Cl)cc(C(=O)O)c1Cl
inactive: outcome [1] | outcome [19] | Potency [2] | Potency [3] | outcome [4] | Potency [5] | outcome [6] | Potency [7] | Potency [8] | Potency [9] | Potency [10] | Potency [11] | Potency [12] | Potency [13] | Potency [14] | Potency [20] | outcome [15] | max response [16] 5.23% and 3.9% | activation [17] -3.99% and 3.61% | max response [18] -8.07% and -24.7%

O=[N+]([O-])c1ccccc1O
inactive: outcome [1] | outcome [19] | Potency [3] | outcome [4] | Potency [7] | Potency [9] | Potency [14] | Potency [20] | outcome [15] | activation [17] -2.01% | max response [18] 5.01%

ClCCCCl
inactive: outcome [19] | Potency [2] | Potency [5] | outcome [6] | Potency [7] | Potency [8] | Potency [9] | Potency [10] | Potency [11] | Potency [12] | Potency [13] | Potency [20] | max response [16] 9.28% | activation [17] -3.64% | max response [18] 1.55%

Cc1ccc(N)cc1Cl
inactive: outcome [1] | outcome [19] | Potency [2] | Potency [3] | outcome [4] | outcome [6] | Potency [7] | Potency [8] | Potency [9] | Potency [10] | Potency [11] | Potency [12] | Potency [13] | Potency [14] | Potency [20] | outcome [15] | max response [16] -11.5% | max response [18] 7.4%

C1CC2OC2CC1C1CO1 (configuration not stated)
inactive: outcome [1] | outcome [19] | Potency [2] | Potency [3] | outcome [4] | Potency [5] | outcome [6] | Potency [8] | Potency [9] | Potency [10] | Potency [11] | Potency [12] | Potency [13] | Potency [14] | outcome [15] | max response [16] 10.1% and -3.3% | activation [17] -4.75% and -3.06% | max response [18] -8.97% and -5.29%

CC(C)C#N
inactive: outcome [1] | Potency [2] | Potency [3] | outcome [4] | Potency [5] | outcome [6] | Potency [7] | Potency [8] | Potency [9] | Potency [10] | Potency [11] | Potency [13] | Potency [14] | Potency [20] | max response [16] 2.91% | max response [18] 1.74%

Brc1cccc(-c2ccccc2)c1
inactive: outcome [1] | outcome [19] | Potency [2] | Potency [3] | outcome [4] | Potency [5] | Potency [7] | Potency [8] | Potency [9] | Potency [11] | Potency [12] | Potency [13] | Potency [14] | outcome [15] | max response [18] -6.68%
